Reference: the supplement of paper PMC6555819

Each sequence was assayed on VDR:RXRa (NR concentration 270 nM, RXRa partner concentration 90 nM) (assay: PBM binding z-score (relative to random genomic background probes); higher = stronger binding; sequences stand for … in GC…GCGATTGACAGCGTAGAATGAAGG).
Description: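 Protein-binding microarray (Agilent 4x180K custom design, double-stranded 60-nt probes: 5' GC cap, 34-nt variable region, 24-nt constant primer region; full probe sequence given). Purified or IVT nuclear receptor:RXRα heterodimers (3:1 NR:RXRα, mostly 270:90 nM) or homodimers were incubated for 1 h in PBS with 2% milk and no ligand, then detected with Alexa488 antibodies. Fluorescence from o1-orientation probes (~5 replicates averaged) was converted to z-scores against 500 random hg19 background probes. Variable regions are seed direct-repeat (DR0–DR5) sites, all their single-nucleotide variants and half-site ablations.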

Sequence | PBM binding z-score
TCTAGTTTGTCAAAGGTCACACACTCGAAATGCG | 5.12
GCTGTTAGGTCAACTGATGGTCAGCTAAAGCTCG | 2.01
CGTCCAAGGTCAAGGTCAGTGAAAGAGACTCGAA | 4.7
ACTAGCAGGCCAAGTCTGGGTCACTCAAACAAAG | 0.77
ACAACGAGGGCACGCTGAGTTGATAGCAGAGTAG | 2.01
CTAGACAGGTGAGAAGGTAACTCAGCCTCGATTA | -0.342
TAGCCTAGGTCTTTCAGGGGCCAGTATAGAAAGC | -0.481
TCTAGCAGGGCAGAGGGTCACTCAAGAGGTACGG | 1.63
TCTTGCAGATCAAGCAGGTTAAGAAAGCCTGAGT | 0.157
CCGACTGGGGCAAAGGGTACCATACTCAGTACGA | 0.4
CCGACTGGGGCAAGGATACCATAACGCACAGCCA | -0.596
CCTCCTGGGCCATCAGGTCATTGATATCAACGTT | 1.76
TGAATGAGGTTCTAAGATCAGGGAACGTTGCAAA | -0.428
TGAATGAGGTTAACGATCAGGGAACGTGGCGTCG | 1.05
CCTACTGGGCCAAAGCTCATTGATTCCAATGCTC | -0.593
CCAGACAGGTGGAAGGTAACTCAGTCTGGTACGC | -0.365
CCTATTGGGCCATTCAGAGGTCATTGATCATATG | 3.98
GCTGCTAGGTCAGGTTGGTCAGATAACGGGTACG | 0.794
TCGAGTAGGTTACGAATGGGGCATTCAGCTTTCT | -0.137
ACAGACAGGTGATGAAGGTAACTGAGGCTATCAT | 0.346

Sequence | PBM binding z-score
CGAACTAGGTCAGAACAGGACAGTCAAGGATGAT | 0.754
CCTCGGAGGACAGAAGGTAAGAGCTGTCCGCTTT | -0.622
CCGACTGGGGCCAGGTTACCATAACGCACAGCCA | -0.248
GCGACTGGGGTAAAGCAGGTTACCATAAGGTTGG | 1.15
ATCTCTAGGTAACAAGTTCAGTGCAAGAGAGGAC | 1.79
TGAATGAAGTTATAAGATCAGGGAACGTTGCAAA | -0.457
TATTGTAGATCAGCAGGTTAAGAAAGCTGGCCAA | 0.112
CCTACTGGGCCAAAAAAGTCATTGATGCCGATAA | -0.174
TCATATATGTAAAAGGTGAAAGTCGGTGTGGTAA | 1.24
CCACGGAGGACAGAAGGTCAGAGCTGTCCGCTTT | 0.979
CCTTACGGGTCTCTGACAGGTTATAGCATTTGGA | -0.307
ATCTCTAGGTAACCAAGTTCAGTGAATGCCGAAC | 4.23
CCATACGGGTCACGAGGTTATAGCACGACGAGCG | 5.02
CCGACTGGGGCAGAAAGGTTACCATACCATCCGG | 0.836
CGTCCCAGGTCAATGCTAGGTCAGTGAAAGCATT | 3.68
CCTAGCAGGCCAGGATCACTCAAGCATTTCGCTT | -0.583
TAGCCTAGGTCATGCGGGCCAGGATAGTGTCGGC | 2.76
GCGACTGGGGTATCAGCAGGTTACCATAACTTAA | -0.202
TCTTGTAGATTAAGCAGGTTAAGAAAGCCTGAGT | 0.313
CGTCCAAGGTCAATGCTCGGTCAGTGAAAGCATT | 4.21
